# Measurements as given in PubChem BioAssay (NCATS).
# Results filed as inconclusive are left out. Unmarked numbers belong to inactive results. Active and inactive are the calls of the source. The call rests on the fitted dose curve; in most records, active means well fitted cell-killing curve with a large enough effect; inconclusive means small, poorly fitted or top-dose-only effect; inactive means no such curve, though single readings can be large or run the other way.
# Assay: qHTS of pediatric cancer cell lines to identify multiple opportunities for drug repurposing: Primary screen for Saos-2 cells (AID 1347097); further: nearly all actives have a fitted effect of over 40% in size
# Conditions: Saos-2 viability, CellTiter-Glo ATP luminescence, 48 h; series mostly up to 46 µM; activity change, negative = cytotoxic: at the top concentration
# Text: Drug repurposing or repositioning has been offered as a strategy for drug development in oncology programs. This approach has special potential for childhood cancers and other rare or orphan diseases, where the expected return on new drug development has been a disincentive to pharmaceuticals. […] In this project we exploit the poly-pharmacology of drugs to discover new indications via phenotypic screening of a panel of 19 well-characterized cell lines derived from solid tumors seen in children and adolescents. The goal is to identify approved drugs with previously unrecognized anticancer properties that has the potential to reveal new mechanisms and biological processes involved in carcinogenesis or drug resistance. We employed a titration-based paradigm (quantitative high-throughput screening or qHTS), where all compounds were tested at multiple concentrations for their effect on cell viability. Concentration-response curves (CRCs) were derived directly from the primary screen, and both potency and efficacy values were used to identify compounds with robust bioactivity profiles. We screened the NIH Chemical Genomics Center (NCGC) Pharmaceutical Collection (NPC) and Mechanism Interrogation Plate (MIPE) small molecule collections of approved and investigational compounds against these cell lines; and measured metabolically active cells after 48 hours of compound treatment as a proxy for cell viability. […] Assay Submitter: Nathalia J. Martinez, National Center for Advancing Translational Sciences, National Institutes of Health, Rockville, MD, USA; email: natalia.martinez@nih.gov Shen, M et al. Quantitative high-throughput phenotypic screening of pediatric cancer cell lines identifies multiple opportunities for drug repurposing. Oncotarget 2017 Dec 19;9(4):4758-4772. PMID 29435139.
# The cells were obtained from University of North Carolina (UNC), Pediatric Preclinical Testing Program (PPT), and Coriell Institute (CI). qHTS cell viability assay: Cells were assayed in growth media at a density of 500-1,000 cells/well. Five microliters of cells were dispensed into 1,536-well, white, solid-bottom, TC-treated plates (Greiner Bio One) using a multidrop dispenser and incubated at 37 degrees C, 5% CO2, under a humidified atmosphere for 5 hours. Twenty-three nanoliters of compounds and controls (neutral control DMSO or positive control bortezomib at final concentration of 2.3 µM) were subsequently transferred by Kalypsys pintool. For primary screens, the MIPE collection was tested at 11-point dilutions (final concentrations range from 0.78 nM to 46 µM) and the NPC collection at 8-point dilutions (final concentrations range from 0.59 nM to 46 µM). Compounds tested in follow-up screens were assayed at 11-point dilutions. Cells were incubated for 48 hours, followed by addition of 3 µL of CellTiter-Glo (Promega). After a 15 min incubation at room temperature, samples were analyzed for luminescence intensity using a ViewLux High-throughput CCD imager equipped with clear filters.
# On the % scale 0 is the no-effect control and ±100 the full control effect; potency means the concentration at half of the fitted maximal effect.
SMILES,"activity change, negative = cytotoxic",Potency
CC(=O)OCC(=O)[C@@]1(O)CC[C@H]2[C@@H]3CCC4=CC(=O)C=C[C@]4(C)[C@@H]3[C@@H](O)C[C@@]21C,15.1%,–
C[C@H]1O[C@@H](n2cc(F)c(=O)[nH]c2=O)[C@H](O)[C@H]1O,17.7%,–
Cc1ccc(S(=O)(=O)OCC(=O)Nc2ccc(C(=O)O)c(O)c2)cc1,-29.6%,–
N=C1SC(=Cc2ccc(-c3ccc4c(c3)C(=O)NC4=O)o2)C(=O)N1c1ccc(Br)cc1,-16.3%,–
CC[C@H](NC(=O)[C@H](C)NC)C(=O)N1C[C@@H](O)C[C@H]1Cc1c(-c2[nH]c3cc(F)ccc3c2C[C@H]2C[C@H](O)CN2C(=O)[C@H](CC)NC(=O)[C@H](C)NC)[nH]c2cc(F)ccc12,–,0.372 µM (active)
Nc1[nH]nc2nnc(-c3c(-c4ccccc4)nn4ccccc34)cc12,–,9.35 µM (active)
CCOC(=O)[C@@H](N)CCC(=O)N[C@@H](CSCc1ccccc1)C(=O)N[C@@H](C(=O)OCC)c1ccccc1,4.97%,–
COc1cc2nccc(Oc3ccc(NC(=O)Nc4cc(C)on4)c(Cl)c3)c2cc1OC,–,14.8 µM (active)
NC(=O)c1nnn(Cc2cc(Cl)c(C(=O)c3ccc(Cl)cc3)c(Cl)c2)c1N,–,23.5 µM (active)
CCCCC(C=O)NC(=O)C(CC(C)C)NC(=O)OCc1ccccc1 (stereo not given),-18.2%,–
Nc1ncnc2c1c(-c1cccc(OCc3ccccc3)c1)cn2C1CC(CN2CCC2)C1 (stereo not given),–,3.32 µM (active)
CS(=O)(=O)c1ccc(C2=C(c3ccccc3)C(=O)OC2)cc1,10.7%,–
CN[C@@H](C)[C@H]1[C@H](O)C[C@@]2(C)[C@@H]3CC[C@H]4C(C)(C)[C@@H](NC)CC[C@@]45C[C@@]35CC[C@]12C,-15.8%,–
COc1ccc(-c2ccc3ncc4c(c3c2)n(-c2ccc(N3CCNCC3)c(C(F)(F)F)c2)c(=O)n4C)cn1,–,0.418 µM (active)
CN1CCN(c2cccc(Nc3nc4c(-c5ccc(S(C)(=O)=O)cc5)cccn4n3)c2)CC1,–,18.7 µM (active)
CO[C@H]1/C=C\O[C@@]2(C)Oc3c(C)c(O)c4c(O)c(c(C=NN5CCN(C6CCCC6)CC5)c(O)c4c3C2=O)NC(=O)C(C)=CC=C[C@H](C)[C@H](O)[C@@H](C)[C@@H](O)[C@@H](C)[C@H](OC(C)=O)[C@H]1C,–,0.0935 µM (active)
CCN(CCO)CCCOc1ccc2c(Nc3cc(CC(=O)Nc4cccc(F)c4)[nH]n3)ncnc2c1,-29.9%,–
Oc1cc(O)cc(C=Cc2ccc(O)c(O)c2)c1,–,5.26 µM (active)
COc1c(C)c2c(c(O)c1CC=C(C)CCC(=O)O)C(=O)OC2,-6.92%,–
Cc1ccc(C(=O)N(CCCN)[C@@H](c2oc3cc(Cl)ccc3c(=O)c2Cc2ccccc2)C(C)C)cc1,–,0.001 µM (active)

SMILES,"activity change, negative = cytotoxic",Potency
COc1cccc(OC)c1-c1cc(C(=O)NC2(C(=O)O)C3CC4CC(C3)CC2C4)nn1-c1ccnc2cc(Cl)ccc12 (stereo not given),-6.63%,–
FC(F)(F)c1ccc(C=Cc2nc(COc3ccc(CCCCn4ccnn4)cc3)co2)cc1,–,0.0332 µM (active)
CC(C)(OCc1nn(Cc2ccccc2)c2ccccc12)C(=O)O,-4.85%,–
CCC(=C(c1ccc(O)cc1)c1ccc(OCCNC)cc1)c1ccccc1,–,18.7 µM (active)
Cc1c(C(=O)Nc2ccc(N3C[C@@H](C)O[C@@H](C)C3)nc2)cccc1-c1ccc(OC(F)(F)F)cc1,–,18.7 µM (active)
Cc1cccc(Nc2nc(N[C@@H]3CCCC[C@H]3N)ncc2C(N)=O)c1,–,8.33 µM (active)
Cc1[nH]c(C=C2C(=O)Nc3ccc(S(=O)(=O)N(C)c4cccc(Cl)c4)cc32)c(C)c1C(=O)N1CCN(C)CC1,–,18.7 µM (active)
Cc1ccc2c(c1)C(=O)[C@]1(O)CCN(c3ccccc3)C1=N2,-6.9%,–
CCCCC(F)(F)[C@@]1(O)CC[C@H]2[C@H](CC(=O)[C@@H]2CCCCCCC(=O)O)O1,17.5%,–
C[C@@H]1[C@H](C)CC[C@]2(C(=O)O)CC[C@]3(C)C(=CC[C@@H]4[C@@]5(C)CC[C@H](O)C(C)(C)[C@H]5CC[C@]43C)[C@@H]12,–,9.59 µM (active)
COc1cc([C@H]2Oc3cc([C@H]4Oc5cc(O)cc(O)c5C(=O)[C@H]4O)ccc3O[C@H]2CO)ccc1O,-16.5%,–
COc1ccc(-c2oc3c(CC=C(C)C)c(O)cc(O)c3c(=O)c2O)cc1,–,23.5 µM (active)
O=C(O)Cc1cccc(OCCCN(Cc2cccc(C(F)(F)F)c2Cl)CC(c2ccccc2)c2ccccc2)c1,26.2%,–
CCOC(=O)N1CCN([N+]([O-])=NOc2cc(ON=[N+]([O-])N3CCN(C(=O)OCC)CC3)c([N+](=O)[O-])cc2[N+](=O)[O-])CC1,49.4%,–
COc1cc(F)c(C(C)C)cc1-c1ccc(C(F)(F)F)cc1CN1C(=O)O[C@H](c2cc(C(F)(F)F)cc(C(F)(F)F)c2)[C@@H]1C,18.3%,–
c1cc(OCCN2CCCCC2)cc(-c2n[nH]c3ccc(-c4ncn[nH]4)cc23)c1,-13.9%,–
O=C(Nc1ncc(SCCN2CCCC2)s1)[C@]1(c2ccc(S(=O)(=O)C3CC3)cc2)C[C@@H]1C1CCCCC1,–,33.2 µM (active)
C[C@]12CCC3=C4CCC(=O)C=C4CC[C@@H]3[C@H]1CC[C@@]2(O)CC#N,-5.06%,–
C=C[C@@H]1CN2CCC1C[C@@H]2C(O)c1ccnc2ccc(OC)cc12 (stereo not given in full),-24.7%,–
CC(=O)NCCC(=O)N[C@@H](CCC(N)=O)C(=O)N[C@@H](CO)C(=O)N[C@@H](CCC(N)=O)C(=O)N[C@@H](CCC(N)=O)C(=O)N[C@H](C(=O)N[C@@H](Cc1ccccc1)C(=O)N[C@]1(C)CCCCCCC=CCCC[C@@](C)(C(=O)N[C@@H](CCC(N)=O)C(=O)N[C@@H](CC(N)=O)C(N)=O)NC(=O)[C@H](CC(C)C)NC(=O)[C@H](CC(C)C)NC(=O)[C@@H](CCCNC(=N)N)NC(=O)[C@H](Cc2c[nH]c3ccccc23)NC(=O)[C@H](CC(C)C)NC(=O)[C@H](CC(N)=O)NC1=O)[C@H](C)O,9.61%,–
